Ins promoter up – MIN6 insulin promoter up-regulation; MIN6 insulin promoter-GFP reporter, high-content imaging; active compounds read high; 190,000 tested, 0.3% active; z-score at 5 µM;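 active = z-score above 3 at 5 µM with at least 500 cells counted in the well; inconclusive = wells under 500 cells, flagged as cytotoxic or low count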
L major viab – Leishmania major promastigote growth inhibition; 200,000 tested, 9% active; inhibition, % at 10 µM; Leishmania major promastigotes, resazurin fluorescence viability; in the data active = inhibition above about 50%;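 note: promastigotes grown with compound for 44 hours at 28 °C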
INS promoter inh – TRM-6 insulin promoter activity inhibition; AID 1273; inhibition, % at 2 µM; 130,000 tested, 0.9% active; TRM-6 cells (human fetal islet line), insulin promoter-eGFP reporter, imaging; reporter expression induced with tamoxifen;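 active = inhibition above the mean plus 3 SD, with well images judged a real hit on visual review, cut at about 60% in these data, passing the limit was not always enough; inconclusive = inhibition over the cutoff but images rejected on review; inactive = inhibition not above the cutoff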
Autophagy HCS – alters autophagy in cells | 190,000 tested, 0.98% active | calls only at 10 µM (by protocol) | AID 463193 | MEF GFP-LC3 puncta imaging; test concentration mostly 10 µM;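 active = percentage of spot-positive cells more than 3 SD above its plate mean, without a fluorescence outlier flag or 80% toxicity; inconclusive = no clear call, values can overlap the other calls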;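 note: spot-positive cell cutoff set from DMSO-treated cells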
WT yeast gro inh – growth inhibition of WT yeast, mitochondrial fusion screen; mitochondrial fusion phenotypic screen, WT strain; inhibition, % at 10 µM; 190,000 tested, 2.1% active; in the data active = inhibition above about 58%; tested in S. cerevisiae
The depositor's hits bear a star; i = inactive; ? = inconclusive; · = no result shown; + = active, no number. Compounds with a hit are over-represented: about 11% of the library has one in this group of screens.

SMILES | Ins promoter up | L major viab | INS promoter inh | Autophagy HCS | WT yeast gro inh
CC1=C(C(=O)OCC2CCCO2)C(c2ccc(Cl)cc2)NC(=O)N1 (stereo unspecified) | -0.87 | -4.9 | 9.1 | i | -15.3
Cc1ccc(S(=O)(=O)Nc2ccc(C(=O)Nc3cc(C)on3)cc2)cc1 | -0.03 | 6.7 | · | i | -16.0
CCOC(=O)c1ccc(NC(=S)N(CCCN2CCN(CC)CC2)Cc2ccco2)cc1 | -1.26 | 19.7 | · | + | 0.3
Cc1cccc(N=c2c([N+](=O)[O-])nn(-c3ccc(Cl)cc3)n2O)c1 | -0.42 | 78.5* | · | i | 48.4
Cc1ccccc1-c1nn(-c2ccc(F)cc2F)cc1CNC1CC1 | -0.03 | 7.0 | · | i | -2.7
CN1CCc2c(sc(/N=C/c3cc(C(C)(C)C)ccc3O)c2C#N)C1 | -0.11 | · | · | · | ·
CN(CC(=O)OCC(=O)c1c(N)n(C)c(=O)n(C)c1=O)S(=O)(=O)c1ccc(Cl)cc1 | -0.32 | -3.4 | · | i | -15.0
COC(=O)C1CSc2[nH]c(=O)sc2C1c1ccc(OC)c(OC)c1 (stereo unspecified) | 0.11 | 0.8 | 38.9 | i | 76.9*
COc1ccc(-n2ncc(N(C)n3cccc3)c(Cl)c2=O)cc1 | 0.91 | 2.9 | 36.4 | i | 4.8
CN(C)c1ccc(C(=O)Nc2nc3c(s2)CCCC3)cc1 | 1.71 | 98.3* | · | · | 21.8
O=C(NC(=S)N1CCN(Cc2ccccc2)CC1)c1ccco1 | -0.19 | -0.7 | · | i | -9.8
C=CCNc1ncnc2ccccc12 | 0.13 | 21.7 | 9.1 | i | ·
Cc1sc2nc(C(C)C)nc(SCC(=O)N3c4ccccc4CC3C)c2c1C (stereo unspecified) | -0.73 | 94.0* | 0.0 | + | 26.5
O=C(CCl)N1N=C(c2ccco2)CC1c1cccs1 (stereo unspecified) | -1.19 | 90.0* | · | i | -25.1
COc1cc(Cl)c(C)cc1NC(=O)COc1ccccc1[N+](=O)[O-] | -0.36 | -1.2 | 16.7 | i | -14.5
CC(C)Cn1c2c(c(=O)[nH]c1=O)C(C(F)(F)F)(C(F)(F)F)N=C(CCC1CCCCC1)N2 | -0.65 | 79.8* | 2.8 | i | -1.3
Cc1no[n+]([O-])c1COc1cccc(/C=C2\N=C(c3ccccc3)OC2=O)c1 | 0.91 | 63.9* | 32.5 | i | 19.6
COc1ccc(-n2c(SCC(=O)Nc3ccc([N+](=O)[O-])cc3OC)nc3ccccc32)cc1 | · | 11.3 | · | i | 11.2
COc1ccccc1C(=O)NNC(=O)c1nn(Cc2ccccc2)c(=O)c2ccccc12 | -1.01 | 1.1 | 80.5* | i | 3.8
COc1ccccc1/C=C/C(=O)c1ccc(NC(C)=O)cc1 | -0.14 | 99.7* | 13.9 | i | 22.9
Cc1ccc(N2CCN(CC(O)COC3CCCCC3)CC2)cc1 (stereo unspecified) | 0.1 | 96.9* | 61.1 | i | 6.7
CN(CCN1CCOCC1)Cc1nc(-c2ccccc2)no1 | -0.15 | 90.2* | · | i | -2.8
COc1ccc(Cl)cc1C(=O)C1CCCN(Cc2cnc(N3CCOCC3)s2)C1 (stereo unspecified) | -0.31 | 3.8 | -57.1 | i | 7.6
CCn1c(=O)cc(OCC(=O)Nc2ccccc2C#N)c2ccccc21 | -0.75 | -9.5 | · | · | 10.1
O=C(Nc1nc2ccccc2[nH]1)C12CC3CC(CC(C3)C1)C2 | -0.29 | 90.5* | 10.0 | i | 35.0
SMILES | Ins promoter up | L major viab | INS promoter inh | Autophagy HCS | WT yeast gro inh
Cc1c(Cl)cccc1NC(=S)NC1CC1 | -0.01 | 82.1* | 5.4 | i | -24.1
CCC(C)n1c(C)nc2c(c1=O)c1nc3ccccc3nc1n2CCC1=CCCCC1 (stereo unspecified) | -0.12 | 56.5* | -28.6 | i | 4.5
COc1ccc2nc(SCC(=O)Nc3ccccc3)[nH]c2c1 | 0.6 | 2.0 | 23.1 | i | 5.0
Nc1nc(SCC(=O)Nc2cccc(Oc3ccccc3)c2)n[nH]1 | 0.21 | 56.4* | 40.7 | i | 1.8
COc1ccc(CCn2c(SCCN3CCCCC3)nc3ccccc3c2=O)cc1OC | -0.63 | 99.9* | · | i | 23.5
COc1ccc(/C=C(\C#N)C(=O)OCC(=O)Nc2c(C)cccc2C(C)C)cc1 | 3.36* | -5.6 | 25.0 | i | 4.4
C=CCn1c(SCC(N)=O)nc(C)cc1=O | 1.03 | -2.6 | 58.8 | i | 60.9*
CC[C@@H](C)[C@H](NC(=O)OCc1ccccc1)c1nnc([C@@H](NC(=O)OCc2ccccc2)[C@@H](C)CC)o1 | 0.15 | · | · | · | ·
COCCNC(=O)c1onc(CSc2ccc(C(C)C)cc2)c1C(=O)O | -0.09 | -7.0 | -24.3 | i | 10.1
CCn1cc(C(=O)NCCCN2CCC(C)CC2)c(=O)c2cc(S(=O)(=O)N3CCCC3)ccc21 | -0.15 | -2.2 | · | i | -3.8
COc1ccc(OC)c(Nc2nc(-c3cccc([N+](=O)[O-])c3)nc3ccccc23)c1 | 0.01 | 2.6 | 0.0 | + | 6.1
CC(C)CC(c1nnnn1Cc1ccccc1)N1CCC(C(N)=O)CC1 (stereo unspecified) | · | -3.6 | -71.4 | i | -21.3
CCSc1nnc(NC(=O)Nc2cccc(C)c2)s1 | -0.07 | · | · | · | ·
CN(c1cccc(NC(=O)CN(c2cccc(Cl)c2)S(=O)(=O)c2ccccc2)c1)S(C)(=O)=O | -0.55 | 22.1 | · | i | -0.1
COC(=O)/C(=C\Nc1ccc(Cl)cc1Cl)NC(=O)c1ccc(OC)cc1 | -0.06 | · | · | · | ·
COc1cc(OC)c(NC(=S)Nc2cccc(C(C)=O)c2)cc1Cl | 0.28 | -0.1 | -15.4 | i | 2.1
CCN(CC)C(=O)CSc1nc2ncccc2[nH]1 | 0.96 | -5.3 | 35.0 | i | 25.3
COc1ccc2nc(C)cc(SCC(=O)N/N=C/c3c(OC)ccc4ccccc34)c2c1 | -0.07 | 71.0* | 29.7 | i | -21.7
COc1ccc2nc(Sc3c([N+](=O)[O-])nc(C)n3Cc3ccccc3)[nH]c2c1 | 0.32 | 86.9* | · | i | 8.8
COc1cccc(NC(=S)NC2CC(C)(C)NC(C)(C)C2)c1 | -0.02 | 1.2 | 19.4 | i | -14.8
C=CCc1cc(OC)ccc1OCCOCCN1CCc2ccccc2C1 | -0.6 | 89.9* | -144.4 | i | 21.4
CCN(CC)S(=O)(=O)c1ccc(OC)c(NC(=S)Nc2cccc(C)c2)c1 | 0.24 | 98.3* | 1.3 | i | -45.3
Cc1nn2c(NCCCN(C)C)c3c(nc2c1-c1ccccc1)CCC3 | · | 100.1* | 25.0 | i | 22.6
O=C1CCCCC1C(Nc1ccc(Br)cc1)c1ccccc1 (stereo unspecified) | 1.08 | 17.3 | 31.0 | i | 65.4*
O=c1c2oc3ccccc3c2ncn1Cc1ccc(Cl)cc1 | -1.67 | 0.6 | · | i | 0.6
CCCCCC(=O)N/N=C/c1ccc([N+](=O)[O-])o1 | · | 84.8* | -5.9 | i | 1.2
CC1(C)Cc2c(sc3c2C2=NCCN2C=N3)CS1 | -0.65 | 6.2 | 87.1* | i | -2.5
O=S1(=O)CCN(Cc2cccc(C(F)(F)F)c2)CC1 | 0.3 | -4.2 | 13.3 | i | 1.2
Cc1ccccc1C([O-])=Nc1ccc[n+](-c2nc3ccccc3nc2NS(=O)(=O)c2ccccc2)c1 | -0.43 | · | · | · | ·
Cn1c(/C=C/N2CCOCC2)c(C(=O)c2ccc(Br)cc2)c(=O)n(C)c1=O | -0.25 | 0.2 | 36.2 | i | 76.9*
